The panel holds about 83,000 compounds, 20% with a hit somewhere; the sample as a whole holds those more often.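 Values shown are percent growth following 48 h exposure of cells in 96-well plates to a single concentration of compound; below 10 was considered active.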 Activity calls are given as the source filed them.
Test system: OVCAR-4 ovarian
Assay: NCI-60 one-dose screen, 48 h (100 = growth as untreated, 0 = no growth, -100 = all killed)
Conditions: 10 µM unless noted

Compound | growth
COc1cc2nc(-c3ccc(C(F)(F)F)cc3)cc(OCCN3CCC(O)CC3)c2cc1OC | 88.3% (inactive)
COc1cccc(-c2nc3occn3c2-c2ccnc(NCCCNS(=O)(=O)c3cccc(F)c3)n2)c1 | 71.9% (inactive)
COc1ccc(C(=O)c2cc3c(N)c(C(=O)Nc4cccc5ccccc45)sc3nc2C)cc1 | 37.2% (inactive)
CCCCCCCCCCN=C(N)N=C(N)N | 44.9% (inactive)
CN1CCN(Cc2ccc(NC(=O)c3cncc(C#Cc4cnccc4C(F)(F)F)c3)cc2C(F)(F)F)CC1 | 59.2% (inactive)
C=C(C)[C@@H]1CC[C@]2(CO)CC[C@]3(C)[C@H](CC[C@@H]4[C@@]5(C)CCCNC(C)(C)[C@@H]5CC[C@]43C)[C@@H]12 | 31.8% (inactive)
O=S(=O)(NCCNc1nccc(-c2c(-c3cccc(F)c3)nc3occn23)n1)c1cccc2ccccc12 | 47.8% (inactive)
CC(=O)N1c2ccccc2NC2=C(C(=O)N(C)C2(C)C)C1C (centres undefined) | 55.2% (inactive)
O=C(Nc1ccc(F)cc1)c1c(NC(=O)C(F)(F)F)sc2c1CCCCC2 | 4.42% (active)
O=C1Nc2c(ccc(Cl)c2Cl)/C1=C/c1ccc([N+](=O)[O-])cc1 | 100% (inactive)
COc1ccc(-c2nc(N/N=C/c3ccco3)nc(N3CCOCC3)c2C#N)cc1 | 78% (inactive)

Test system: SK-OV-3 ovarian
Assay: as above
Conditions: 10 µM unless noted

Compound | growth
O=S(=O)(NCCNc1nccc(-c2c(-c3ccc(F)c(O)c3)nc3occn23)n1)c1ccccc1 | 68.6% (inactive)
Cc1ccc2[nH]c(=O)cc(-n3nncc3COc3ccc(C=O)cc3)c2c1 | 107% (inactive)
Brc1ccc(C2CC(c3cccc(Nc4ccncc4)c3)=NN2c2ccccc2)cc1 (centres undefined) | 84.4% (inactive)
COc1cc(NCC(O)CN(CC(C)C)C2CCCC2)c2ncccc2c1 (centres undefined) | 93.3% (inactive)
CC(=O)OCCCCCNc1ccccc1 | 109% (inactive)
CN1CCN(CC#CCNC(=O)[C@]23CCC(C)(C)C[C@H]2C2=CC[C@@H]4[C@@]5(C)Cc6c([nH]c7ccccc67)C(C)(C)[C@@H]5CC[C@@]4(C)[C@]2(C)CC3)CC1 | 87.1% (inactive)
COc1c(Cl)cc(Cl)c2ccc(C=C3C(=O)N(C)C(=O)N(C)C3=O)nc12 | 101% (inactive)
Nc1c(C(=O)Nc2ccc(Cl)cc2)cc(-c2nc3ccccc3s2)c(=O)n1NS(=O)(=O)c1ccc(Cl)cc1 | 101% (inactive)
COc1ccc(C(=O)c2cc3c(N)c(C(=O)Nc4cccc(Br)c4C)sc3nc2C)cc1 | 23.2% (inactive)
CCN(CC)S(=O)(=O)c1cccc([N+](=O)[O-])c1 | 86.9% (inactive)
CCc1c(Nc2ccc(C)cc2)nc(N)[nH]c1=O | 114% (inactive)
CN1CCN(c2cc(F)c(NC3=C(Cl)C(=O)c4ncccc4C3=O)c(F)c2)CC1 | 82.7% (inactive)
Cn1c(COC(=O)NCCn2ccnc2)nc2c(N3CCOCC3)nc(-c3ccccc3)nc21 | 50.2% (inactive)
COc1cc(CNC(=O)CCCCC[P+](c2ccccc2)(c2ccccc2)c2ccccc2)c(OC)c2c1OCO2 | 127% (inactive)
CC(=O)OCC(=O)[C@@]1(O)CC[C@H]2[C@@H]3CC(=C(Br)Br)C4=CC(=O)CC[C@]4(C)[C@H]3C(=O)C[C@@]21C | 72.9% (inactive)
O=C1CCCCCCCCC(O)C(O)CCCC(c2cccs2)O1 (centres undefined) | 82.1% (inactive)
COC(=O)C1=C(C(=O)ONCCN(C)C)C2C=CC1(C(Cc1ccccc1)Nc1ccc(F)cc1)O2 (centres undefined) | 104% (inactive)
CS(=O)(=O)c1ccc(-c2cc3c(oc2=O)-c2ccccc2OC3O)cc1 (centres undefined) | 92.8% (inactive)
Clc1ccc(C2CC(c3cccc(Nc4ccncc4)c3)=NN2c2ccc(Cl)cc2)cc1 (centres undefined) | 83.7% (inactive)

Compound | growth
CCN(CC)CCCCCCNc1cc(OC)cc2cccnc12 | 101% (inactive)
Clc1cc(Cl)cc(N2N=C(c3cccc(Nc4ccncc4)c3)CC2c2ccc3c(c2)OCO3)c1 (centres undefined) | 74.1% (inactive)
CC(=O)N1N=C(c2cccc(Nc3ccncc3)c2)CC1c1ccc2c(c1)OCO2 (centres undefined) | 78.3% (inactive)
COc1cc(/C=C/C(=O)c2c(C)oc3nc[nH]c(=O)c23)ccc1O | 103% (inactive)
Cc1ccc(C2C3CC4CCCCC4N3[C@@]3(C(=O)Nc4cc(Cl)ccc43)C2C(=O)c2nc3ccccc3[nH]2)cc1 (some centres undefined) | 77.6% (inactive)
CCCCCOc1ccc(/C=N/Nc2cc(C)nc3ccc(Br)cc23)cc1 | 102% (inactive)
C=C1C(=O)O[C@H]2[C@H]1CC/C(COC(=O)/C=C/c1c[nH]c3ccccc13)=C\CC[C@@]1(C)O[C@@H]21 | 50.8% (inactive)
CCCCCN1C=C/C(=C\C(=O)N(C)c2ccc(Br)cc2)c2ccccc21 | 96.8% (inactive)
COc1cc2nc(-c3ccc(C(F)(F)F)cc3)cc(OCCN3CCC(O)CC3)c2cc1OC | 85.4% (inactive)
COc1cccc(-c2nc3occn3c2-c2ccnc(NCCCNS(=O)(=O)c3cccc(F)c3)n2)c1 | 86.3% (inactive)
COc1ccc(C(=O)c2cc3c(N)c(C(=O)Nc4cccc5ccccc45)sc3nc2C)cc1 | 32% (inactive)
CCCCCCCCCCN=C(N)N=C(N)N | 52.3% (inactive)
CN1CCN(Cc2ccc(NC(=O)c3cncc(C#Cc4cnccc4C(F)(F)F)c3)cc2C(F)(F)F)CC1 | 89% (inactive)
C=C(C)[C@@H]1CC[C@]2(CO)CC[C@]3(C)[C@H](CC[C@@H]4[C@@]5(C)CCCNC(C)(C)[C@@H]5CC[C@]43C)[C@@H]12 | 92.2% (inactive)
O=S(=O)(NCCNc1nccc(-c2c(-c3cccc(F)c3)nc3occn23)n1)c1cccc2ccccc12 | 69% (inactive)
CC(=O)N1c2ccccc2NC2=C(C(=O)N(C)C2(C)C)C1C (centres undefined) | 55.4% (inactive)
O=C(Nc1ccc(F)cc1)c1c(NC(=O)C(F)(F)F)sc2c1CCCCC2 | -16.8% (active)
O=C1Nc2c(ccc(Cl)c2Cl)/C1=C/c1ccc([N+](=O)[O-])cc1 | 93.8% (inactive)
COc1ccc(-c2nc(N/N=C/c3ccco3)nc(N3CCOCC3)c2C#N)cc1 | 64.6% (inactive)

Source: PubChem BioAssay (NCI)
